Screening data from PubChem.
Most compounds without a hit are left out; they make up all but 7.5% or so of the library.
FMDV inh: foot and mouth disease virus antiviral activity; 410,000 tested, 1.2% active; Potency, µM (series often up to 57.9 µM), most hits filed as inhibitors; AID 1159524; FMDV antiviral cell-based qHTS; calls by dose curve; tested in HEK293T cells; note: read-out not given here; nearly all actives have a fitted effect of over 45% in size
HCV inh: inhibitors of hepatitis C virus infection | AID 651820 | Potency, µM (highest dose often 41.8 µM), actives largely listed as inhibitors | 340,000 tested, 3.4% active | Huh7.5.1 HCVcc-Cre infection, luciferase reporter, 44 h
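A cell-based infection assay in which seeded cells (1,000 per well) receive test compound after 4 h, are inoculated with HCVcc-Cre at approximately 0.5 moi, and are incubated 44 h before luminescence detection.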
VACV Venus inh: vaccinia inhibition (Venus reporter); AID 720580; 330,000 tested, 0.46% active; Potency, µM (highest dose often 36.5 µM), hits mostly inhibitors; Vaccinia virus Venus reporter expression, fluorescence; calls by dose curve; tested in A549 cells; note: nearly all actives have a fitted effect of over 30% in size
HCMV inh: human cytomegalovirus inhibition | HFF cells, HCMV-luciferase reporter, 72 h; hits give low values | 410,000 tested, 4.5% active | activity change, negative = inhibition, % at 57.5 µM; in the data active = activity change below about -60%; inconclusive = no clear call, values can overlap the other calls; inactive = above about -39%
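HFF cells seeded 16 h at 37C, treated with compounds, infected with luciferase-reporter HCMV at MOI 1 PFU/cell; luciferase read at 72 h post infection, normalized to buffer-only and Salinomycin controls.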
Vaccinia mCherry: vaccinia inhibition (mCherry reporter); Vaccinia virus mCherry reporter infection, fluorescence; Potency, µM (series often up to 36.5 µM), hits mostly inhibitors; 310,000 tested, 0.63% active; calls by dose curve; tested in A549 cells; note: nearly all actives have a fitted effect of over 35% in size
FBPA Giardia inh: Giardia lamblia aldolase inhibition. A8B2U2. Potency, µM (top dose mostly 59.6 µM), most hits filed as inhibitors. AID 2451. purified Giardia FBPA. 290,000 tested, 0.71% active; note: nearly all actives have a fitted effect of over 55% in size
Target sequence (A8B2U2 whole entry, looked up): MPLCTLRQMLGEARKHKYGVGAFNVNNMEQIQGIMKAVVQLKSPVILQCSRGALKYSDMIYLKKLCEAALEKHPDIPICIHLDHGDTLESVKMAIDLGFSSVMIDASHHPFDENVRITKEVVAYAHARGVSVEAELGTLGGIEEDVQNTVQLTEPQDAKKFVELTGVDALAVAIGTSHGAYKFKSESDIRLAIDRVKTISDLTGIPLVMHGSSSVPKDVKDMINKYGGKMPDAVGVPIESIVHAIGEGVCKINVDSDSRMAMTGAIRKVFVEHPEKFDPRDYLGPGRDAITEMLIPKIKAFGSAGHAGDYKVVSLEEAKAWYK
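Giardia FBPA (40 nM reagent) was preincubated 10 min at RT with compound (up to 57.5 uM final), then substrate plus GAPDH/TPI/NAD/arsenate coupling system with diaphorase/resazurin was added; resorufin fluorescence (525/598 nm) was read after 20 min.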
A number is an active result; – = inactive; ? = inconclusive; · = no result given; [ ] = dose if it differs, or a comment. Unless noted, calls come from the whole dose curve; as a rule, active = well fitted curve in the direction sought with a large enough effect; inconclusive = small, poorly fitted or top-dose-only effect, or another doubt; inactive = no such curve, though single readings can be large; an effect the other way counts as inactive or inconclusive.

SMILES	FMDV inh	HCV inh	VACV Venus inh	HCMV inh	Vaccinia mCherry	FBPA Giardia inh
COc1ccc(/C=C/c2c([N+](=O)[O-])c(=O)n(C)c(=O)n2C)cc1	–	–	–	–	–	–
CCOC(=O)C1CCN(c2ncnc3c2c(-c2ccccc2)cn3-c2ccc(Cl)cc2)CC1	–	·	–	–	–	·
C/C(=N\NC(=O)c1ccc(Cn2cc(Br)cn2)o1)c1cccc(NC(=O)C(C)(C)C)c1	–	–	–	?	–	–
O=C(NC(c1ccc(F)cc1)c1ccc2ccccc2n1)C1CCN(Cc2ccc(Oc3ccccc3)cc2)CC1 (stereo not given)	–	·	?	–	–	·
O=C(O)c1ccc(C[n+]2c(-c3ccccc3)csc2Nc2ccccc2)cc1	–	–	–	–	–	–
Cc1ccc2nc(CSc3nc(C)ccc3C#N)[nH]c2c1	8.9µM	?	·	–	·	–
Cc1ccc(Cn2ccsc2=NC(=O)CCl)cc1	?	0.56µM	·	-99	·	–
CCCc1cc(=O)[nH]c(/N=C(/NC(=O)c2ccccc2)Nc2ccc3c(c2)OCCO3)n1	–	–	–	·	–	·
O=C(O)CCS(=O)(=O)c1nc(-c2cccs2)cc(C(F)(F)F)n1	–	–	·	–	·	–
Cc1cccc(C(=O)N2CCc3cc(-c4nc(NC(=O)CN5CCCC5)sc4C)ccc32)c1	–	12.6µM	–	–	?	·
CC(C)n1ncc2c(C(=O)Nc3ccc(S(C)(=O)=O)cc3)cc(C3CC3)nc21	–	5.62µM	·	–	·	·
O=C(N/N=C/c1cn(-c2cccs2)nc1-c1ccccc1)c1ccccc1Br	–	7.08µM	?	–	–	–
CC(C)(C)c1cc(CCC(=O)Nc2ccncc2)cc(C(C)(C)C)c1O	–	?	·	-63	·	·
Cc1cc(CN2CCN(c3ccccc3F)CC2)cs1	–	·	–	–	–	·
CNC(=O)c1cccnc1Nc1cccc(C(F)(F)F)c1	–	10µM	?	–	?	–
CN1CCN(C(=O)c2cc3nc(-c4ccccc4)cc(-c4ccccc4)n3n2)CC1	–	11.2µM	–	–	·	–
c1ccc(-c2cn(-c3ccccc3)c3ncnc(N4CCN(c5ccccc5)CC4)c23)cc1	–	·	–	?	–	·
N=C1S/C(=C\c2ccc(-c3cccc(Cl)c3)o2)C(=O)N1c1nccs1	–	–	–	-77.9	–	–
CCOc1nc2c(c(=O)n(C)c(=O)n2C)n1Cc1ccccc1Cl	–	?	–	-93	–	–
Cc1cccc(C)c1NC(=O)CSc1nc2ncccc2o1	–	·	–	–	–	·
CCOc1ccc(S(=O)(=O)Nc2cccc(N(C)S(C)(=O)=O)c2)cc1	–	10µM	?	–	·	–
Cc1cc(NC(=O)CCCS(=O)(=O)c2nc(-c3cccs3)cc(C(F)(F)F)n2)no1	?	11µM	?	–	?	–
CN1C(=O)c2ccc(NC(=O)c3ccc(N4CCCCC4)c([N+](=O)[O-])c3)cc2C1=O	17.8µM	–	–	–	–	–
CN1CCC(=NNC(=O)C(=O)Nc2ccc(F)cc2)CC1	–	–	–	–	–	–
CC(C)(C)c1cc(C(c2cccnc2)N2CCN(CCO)CC2)cc(C(C)(C)C)c1O (stereo not given)	·	10µM	–	-102	–	–
SMILES	FMDV inh	HCV inh	VACV Venus inh	HCMV inh	Vaccinia mCherry	FBPA Giardia inh
O=C(Cn1cc([N+](=O)[O-])cn1)NC1CCCCCC1	–	–	–	–	–	–
Cc1ccc(CNc2nc(NC(C)C)nc3ccsc23)c(C)c1	–	·	?	–	?	·
CCCCN(Cc1cc2cc(OC)ccc2[nH]c1=O)S(=O)(=O)c1ccc(C)cc1	?	13µM	–	-70	?	–
N#Cc1ccc(Nc2nc(-c3ccc(O)cc3O)cs2)cc1C(F)(F)F	35µM	11µM	11µM	·	?	·
CCCC(=O)N1CCCC1(C)C(=O)Nc1ccc(OC(F)F)cc1 (stereo not given)	–	·	–	–	–	·
COc1cc2ncnc(NCc3cc(F)ccc3F)c2cc1OC	–	–	–	–	–	–
CCN(CC)CCNC(=O)c1ccc(-c2nc(CN3CCc4ccccc43)c(C)o2)cc1	?	·	–	?	–	·
CC1Cc2cc(S(=O)(=O)N3CCN(c4ccccc4F)CC3)ccc2N1C(=O)C1CCC1 (stereo not given)	–	·	–	–	–	·
CCOC(=O)c1ccc(NC(=O)c2csnn2)cc1	–	·	–	–	–	·
CC(=NNC(=O)c1ccccc1N)c1ccccc1O	–	·	?	·	?	·
CCCCOC(=O)c1[nH]c2c(c1C)C(=O)CC(c1cc(OC)c(OC)c(OC)c1)C2 (stereo not given)	16µM	2.5µM	–	-63	?	–
